Structures are written as SMILES. Structures can show the parent of a compound that is named as a salt. Unmarked numbers belong to inactive results. The rule behind the calls is not given here. Residues, ends and D or L forms follow the SMILES beside them. *: point of attachment. Tfa = O=C(C(F)(F)F)*

Activity remaining data for 40 compounds are collected here from PubChem BioAssay.

The test relates to Aerobactin synthetase IucA (Klebsiella pneumoniae hvKP1). Kind of test: IucA enzyme inhibition, primary screen, biochemical, Spectrum library (AID 1346200).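 Note: 100% = wells without compound and 0% = wells lacking enzyme.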 The note with it: malachite green pyrophosphate, A620, at 8 µM, stronger effect = lower value.
`CCCOc1ccc2nc(NC(=O)OC)[nH]c2c1`: the activity remaining was 98.2%. Regarding `Oc1ccc(Cl)cc1Cc1cc(Cl)ccc1O`, the activity remaining is 108%. As for `CC(=O)OCC(=O)[C@@]1(O)CCC2C3C[C@H](C)C4=CC(=O)C=CC4(C)C3[C@@H](O)CC21C` (stereo not given in full), the activity remaining was 93.6%.

`O=C(OOC(=O)c1ccccc1)c1ccccc1`: the activity remaining is 113%. To `C[C@H]1O[C@H](O[C@H]2[C@H](O)[C@@H](O)[C@@H](O[C@H]3[C@H](O)[C@@H](O)C(O)O[C@@H]3CO)O[C@@H]2CO)[C@H](O)[C@@H](O)[C@@H]1N[C@H]1C=C(CO)[C@@H](O)[C@H](O)[C@H]1O` (stereo not given in full) belongs 107%; to `C[C@@H]1O[C@@H](OC[C@H]2OC(Oc3c(-c4ccc(OCCO)c(OCCO)c4)oc4cc(OCCO)cc(O)c4c3=O)[C@H](O)[C@@H](O)[C@@H]2O)[C@H](O)[C@H](O)[C@H]1O` (stereo not given in full), 121%.

For `CCOC(=O)C(Cc1ccc(O)cc1)NC(C)=O` (stereo not given), the activity remaining was 98.7%. For `O=C(O)CCCCC1SCC2NC(=O)NC21` (stereo not given), the activity remaining was 121%.

In the case of `CC(=O)NC1SCCC1=O` (stereo not given), the activity remaining was 112%. For `COC(=O)[C@]1(C)CCC[C@]2(C)c3ccc(C(C)C)cc3C(=O)CC12` (stereo not given in full), the activity remaining is 89.3%. As for `COc1ccc(-c2oc3ccccc3c(=O)c2O)cc1OC`, the activity remaining is 109%. `O=C1C=CC2=C3c4cc(O)c(O)cc4C[C@@]3(O)COC2=C1`: the activity remaining is 120%. As for `CCC(CCC(C)[C@H]1CCC2C3CC=C4C[C@@H](O)CC[C@]4(C)C3CC[C@@]21C)C(C)C` (stereo not given in full), the activity remaining is 114%. On to `O=C(O)c1ccc2c(c1)OCO2`, for which the activity remaining is 101%.

For `CN(C(=O)C(Cl)Cl)c1ccc(OC(=O)c2ccco2)cc1`, the activity remaining was 96.4%. Regarding `CN(C)CCOC(c1ccccc1)c1ccccc1` (tested in a mixture with another compound), the activity remaining is 117%.

`COC(=O)[C@H](Cc1ccccc1)NC(=O)[C@@H](N)CC(=O)O` (H-Asp-Phe-OMe): the activity remaining was 104%.

Regarding `CC1(C)C[C@@H]2C(=O)CC[C@H]3O[C@]3(C)CC[C@H]21`, the activity remaining is 110%. `COC(=O)Nc1nc2ccc(Sc3ccccc3)cc2[nH]1`: the activity remaining was 114%. For `O=C(O[C@@H]1Cc2c(O)cc(O)cc2O[C@@H]1c1ccc(O)c(O)c1)c1cc(O)c(O)c(O)c1`, the activity remaining is 107%.

Turning to `COC(=O)[C@]1(C)CC[C@]2(C)CC[C@]3(C)C4=CCc5c(cc(O)c(O)c5C)[C@]4(C)CC[C@@]3(C)C2C1` (stereo not given in full), the activity remaining was 106%. Regarding `COc1cc(C(=O)N2CCOCC2)cc(OC)c1OC`, the activity remaining was 111%. Consider `CC(=O)OC1CCC2(C)C3CC(=O)C4(C)C(CC5OC6(CCC(C)CO6)[C@@H](C)C54)C3CC[C@H]2C1` (stereo not given in full), for which the activity remaining was 102%. For the compound `COc1cc(O)c(C(=O)c2ccccc2)cc1O`, the activity remaining is 107%. Regarding `C[n+]1ccccc1/C=N/O`, the activity remaining is 117%. To `CC(=O)O[C@@H]1CC2C(C)(C)C(=O)C=C[C@]2(C)C2CC[C@@]3(C)[C@H](c4ccoc4)OC(=O)[C@H]4O[C@]43[C@@]21C` (stereo not given in full) belongs 104%. `C[C@]12C=CC(=O)C=C1CCC1C2[C@@H](O)C[C@@]2(C)C1CC[C@]2(O)C(=O)CO` (stereo not given in full): the activity remaining was 119%. With `CC(C)(Sc1cc(C(C)(C)C)c(O)c(C(C)(C)C)c1)Sc1cc(C(C)(C)C)c(O)c(C(C)(C)C)c1`, the activity remaining is 89.7%. Turning to `C1CCC(C(CC2CCCCN2)C2CCCCC2)CC1` (stereo not given), the activity remaining is 103%.

In the case of `CC(C)C(NC(=O)C(Cc1ccc(O)cc1)NC(=O)C(NC(=O)C(F)(F)F)C(C)C)C(=O)O` (stereo not drawn) (Tfa-Val-Tyr-Val-OH; configuration not given here), the activity remaining was 105%. For the compound `O=C1O[C@H](C(O)CO)C(O)=C1O` (stereo not given in full), the activity remaining was 92.2%. Turning to `OC[C@H]1O[C@@H](O[C@@H]2[C@@H](CO)O[C@](O)(CO)[C@H]2O)[C@H](O)[C@@H](O)[C@H]1O`, the activity remaining is 121%. Then `NC(N)=NS(=O)(=O)c1ccc(N)cc1`, with 98.6%. For `O=C1c2ccccc2C(=O)C1c1ccccc1`, the activity remaining was 121%. Then `NC(N)=O`, with 91.3%; and `CC(=O)Nc1ccccc1`, with 103%; and `CC(=O)O[C@H]1C[C@@H](OC(C)=O)C(C)(C)C2C[C@@H](O)[C@]3(C)C(CC[C@@]4(C)[C@H](c5ccoc5)OC(=O)[C@H]5O[C@]543)[C@]21C` (stereo not given in full), with 94.5%.

Regarding `CC(=O)O[C@H]1CC[C@@]2(C)C(=CC(=O)C3C4CCC(C(C)CCCC(C)C)[C@@]4(C)CCC32)C1` (stereo not given in full), the activity remaining is 123%.

Take `O=C(O)c1ccccc1C(=O)Nc1ccc(S(=O)(=O)Nc2nccs2)cc1`: the activity remaining was 98.2%. Regarding `C=C1c2c(Cl)ccc(O)c2C(O)=C2C(=O)[C@]3(O)C(O)=C(C(N)=O)C(=O)[C@@H](N(C)C)[C@@H]3[C@@H](O)[C@H]12`, the activity remaining was 109%.
